Screen size: about 38,000 compounds; about 1,200 (3.2%) showed an effect of 50% or more. The median lay at about -58%. Only a selection was taken, and strong results are over-represented in it overall.

The experiment has as its system Plasmodium falciparum. Description: Calibr Malaria Delayed Death Assay SOP. Type of experiment: functional, organism-based. The arrangement: scale not given: in the data most compounds retested in dose-response had high values. As to conditions: concentration 4.99e-06 (unit not given; other assays of the set use mol/L).
For the molecule `O=C(NCCNC(=O)c1ccc(Br)cc1)c1ccc(O)cc1`, the “Percent Effect” value is 27.41%.
The same measure for `CN(C)c1nccc(N2CCO[C@H]3CN(Cc4ccsc4)C[C@H]32)n1.O=C(O)C(F)(F)F`: 68.45%; for `O=C(CN(CC1CCC1)CC(F)(F)F)N1CCCC1`: -123.3%; for `O=C(Cc1cccc2ccccc12)N1CCC(Nc2cccnn2)CC1`: -77.23%.
The same measure for `Cc1cc2c(c(-c3c[nH]c(C)n3)c1)OC(CN)C2` (configuration not stated): 79.27%; for `Cc1ccc([C@]2(O)CC[C@H]3CN(Cc4cccc(F)c4F)C[C@H]32)nc1.O=C(O)CC(O)(CC(=O)O)C(=O)O`: 43.22%.
For the molecule `O=C(CCc1cscn1)N1CCCC(c2ccn[nH]2)C1` (configuration not stated), the “Percent Effect” value amounted to -83.54%.
Next, `O[C@H]1[C@H](n2cc(CN3CCCC3)nn2)c2ccccc2C12CCNCC2`: 62.81%; `CCOC(=O)Cn1ccc(NC(=O)Cc2ccccc2F)n1`: -129.4%.
As to `CCc1ccc2nc(NCCCN(CCO)CCO)cc(C)c2c1`, the “Percent Effect” value amounted to 83.32%.
Next, `CCNS(=O)(=O)c1cnccc1N1CCN(CCO)CC1`: -122.2%; `CCOC(=O)N1CCN(c2nc(CCN)nc3sc(C)c(C)c23)CC1`: 65.93%; `COc1ccc(C(C)NCc2scnc2C)cc1Cn1cccn1` (configuration not stated): -18.73%.
Next, `CN(Cc1ccoc1)C(=O)C1(Oc2ccc(Cl)cc2)CCNCC1`: 67.21%; `O=C(c1ccccc1)N1CC[C@H]2C[C@H](c3nccs3)O[C@@H]2C1`: -4.41%; `COc1ccc2nnc(CCC(=O)Nc3nc4c(s3)CCCCC4)n2n1`: -7.858%.
Next, `CN(CCCO)C(=O)c1cc(COc2ccc3c(c2)CCCC3)on1`: -142.4%.
In the case of `Cc1noc(C)c1CN1CCO[C@H]2CN(Cc3cnn(C)c3)C[C@H]21.O=C(O)C(F)(F)F.O=C(O)C(F)(F)F`, the “Percent Effect” value is 11.54%.
Next, `Cc1cn2c(n1)C(CNCc1cccc3c1OCO3)CCC2` (configuration not stated): 81.04%.
The same measure for `C=C(C)COc1cccc(CNCCc2c[nH]cn2)c1`: 26.04%; for `O=C(O)C(F)(F)F.O=C(O)C(F)(F)F.c1cncc(OC[C@]23COC[C@H]2CN(C2CCOCC2)C3)c1`: -14.64%; for `COc1ccc(CN2C[C@H]3CCC[C@@H](CN(C)C)[C@H]3C2)cn1.O=C(O)C(F)(F)F.O=C(O)C(F)(F)F`: 48.48%.
The same measure for `Cc1cc(CN2CCC3(CC2)CC(Nc2ncccn2)CO3)nn1C.O=C(O)C(F)(F)F` (configuration not stated): -11.8%; for `Cc1cccc(N2Cc3nc(N4CCC(C)CC4)ncc3C2=O)c1`: -105.8%; for `NCC1Cc2cc(-c3nccc(N4CCC(O)CC4)n3)cc(F)c2O1` (configuration not stated): 83%.
Regarding `Cc1nc(O)cc(CN2CC=C(c3cnn(C(C)(C)C)c3)CC2)n1`, the “Percent Effect” value is recorded as -65.29%.
With `O=C(NC1CCCN(CCCc2ccccc2)C1)c1ccc(Cl)s1` (configuration not stated), the “Percent Effect” value worked out at 59.33%.
As for `O=C(CN1CCc2cncnc2C1)NCCOc1cccc(Cl)c1`, the “Percent Effect” value was -29.73%.
As for `COc1cccc(CN2CC[C@H](c3nnc(C)o3)C2)c1`, the “Percent Effect” value is -103.2%.
The same measure for `COCCN1CCCCC12CC(=O)N(c1ccccc1OC)C2.O=C(O)C(F)(F)F` (configuration not stated): -87.11%; for `Cc1ccsc1CN(CCCN(C)C)Cc1ccccn1`: 76.79%.
The same measure for `Cc1sc2nc(C(F)(F)F)nc(N3CCN(S(C)(=O)=O)CC3)c2c1C`: -77.64%; for `O=C(O)C(F)(F)F.OCCN1CCC(F)(F)C2(CCN(c3cnccn3)C2)C1` (configuration not stated): -58.35%; for `CSC1(CNC(=O)NC(C)c2ccc(F)cc2)CCOCC1` (configuration not stated): -168.4%.
Next, `Cc1cnc(N2C(=O)CSC2c2cccs2)s1` (configuration not stated): -26.83%; `N#CC1COCCN1C(=O)c1ccc2[nH]cnc2c1` (configuration not stated): -106.6%; `Cc1nn(CC(=O)O)c(C)c1NS(=O)(=O)c1cc2ccccc2s1`: -90.75%.
With `CC(C)c1nccn1C1CCCN(C(=O)CCCc2ccccn2)C1` (configuration not stated), the “Percent Effect” value is -134.4%.
Next, `COC(=O)CN(C)Cc1cc(Br)cs1`: -75.79%; `COc1cc(C#N)ccc1OC12CCCN(CC1)C2` (configuration not stated): -68.61%; `CCN1C[C@H]2[C@@H](C1)N(S(=O)(=O)c1ccccc1F)CC[C@H]2OC.O=C(O)C(F)(F)F`: 45.85%.
Next, `Cc1oncc1C(=O)N1CCC2(CCN(Cc3cccnc3)C2=O)C1.O=C(O)C(F)(F)F` (configuration not stated): -151.7%; `CCC(CO)N(Cc1ccc(C(=O)O)cc1)Cc1ccsc1` (configuration not stated): -80.76%.
Next, `CSc1ccc(CNC2(c3ccc(F)cc3)CCOCC2)cc1`: 28.49%; `Cc1sc2nc(CCN)nc(N3CCC(N4CCCC4)CC3)c2c1C`: 84.16%; `O=C(C1CCC1)N1CCC(C(=O)N2CCC(c3ccc(F)cc3)C2)CC1` (configuration not stated): -81.93%.
On to `CCC(=O)N1CC[C@H]2[C@H](C[C@@H](CN3CCCC3)N2c2nccs2)C1.O=C(O)C(F)(F)F.O=C(O)C(F)(F)F`, for which the “Percent Effect” value is -82.37%.
Take `CC(Cn1cccn1)NC(=O)N(C)Cc1ccsc1` (configuration not stated): the “Percent Effect” value is recorded as -57.89%.
The same measure for `CNS(=O)(=O)c1cccc(CNC(=O)CCc2ccsc2)c1`: -45.32%; for `CCN(CC)c1nc(C)cc(C(=O)Nc2cnn(CC)c2)n1`: -148%; for `CCc1ncc(CN2CCC(CCc3ccccc3)CC2)cn1`: 5.724%.
The same measure for `CCc1nc(C(=O)N(CC)CC(=O)Nc2cc(Cl)ccc2C)c[nH]1`: -127.3%.
Next, `CCCc1nc2c(c(C)c(C)n2Cc2ccccn2)c(N)c1CC`: 58.37%.
As to `NC(=O)CN1CCC(NCc2cc(C(F)(F)F)ccc2Cl)CC1`, the “Percent Effect” value is -47.52%.
The same measure for `O=C1CCCCN1CCC(=O)N1CCCCC1c1ccc(F)cc1` (configuration not stated): -57.96%; for `CC(C)Oc1cccc(CC(=O)NC2CCN(CC(N)=O)CC2)c1`: -80.49%.
Next, `CCC(=O)NCC(=O)N(C)C(c1ccc(Cl)cc1)c1cccnc1` (configuration not stated): -30.63%; `CN1[C@H](Cn2cccn2)C[C@@H]2CN(Cc3cccs3)CC[C@@H]21.O=C(O)C(F)(F)F.O=C(O)C(F)(F)F.O=C(O)C(F)(F)F`: 75.74%.
Consider `CN(C)c1ncc(CNC(=O)Nc2ccccc2C(F)(F)F)n1C`, for which the “Percent Effect” value is -113.2%.
For `Fc1ccc(CN2CCC3(CCN(Cc4nccs4)CC3)C2)cc1.O=C(O)C(F)(F)F.O=C(O)C(F)(F)F`, the “Percent Effect” value is given as 56.57%.
Regarding `Cc1noc(C)c1CS(=O)(=O)CC(=O)N(C)Cc1cccc(F)c1`, the “Percent Effect” value was -32.62%.
The same measure for `COc1ccc(C(C)NCc2c[nH]nc2C)cc1OC.Cl` (configuration not stated): -66.18%.
Next, `Cc1sc2nc(CCN)nc(N3CCS(=O)(=O)CC3)c2c1C`: -119.4%.
Next, `COc1ncc(CN(CCN(C)C)Cc2ccc(C)s2)cn1`: -3.016%.
In the case of `Cc1cc(NCCN)nc(-c2ccccc2O)n1`, the “Percent Effect” value came out at 78.32%.
Next, `COc1cc(F)ccc1N1CCN(Cc2nnc(C3CC3)o2)CC1`: -5.241%; `CC(C(=O)Nc1cccc(Cl)c1SC(F)F)S(C)(=O)=O` (configuration not stated): -87.5%; `COc1ccc(C(=O)c2cnc(C(C)C)n2C)cc1`: -137.4%.
On to `Cc1noc([C@H]2CC[C@@H]3[C@@H](CCN3c3ncccn3)O2)n1`, for which the “Percent Effect” value is recorded as -94.2%.
Next, `O=C(C1CNCCO1)N1CCC(c2cc(N3CCCC3)ncn2)CC1` (configuration not stated): -72.24%; `Cc1nc(C)n(CC2CCCN(Cc3ccc(F)cc3C#N)C2)n1` (configuration not stated): -108%; `Cc1noc(Cl)c1CCC(=O)N1CCN(c2ccccc2)CC1`: 51.57%.
As for `O=S(=O)(C1CC1)N1CCC2(CCCN(Cc3ccccn3)C2)CC1`, the “Percent Effect” value is -27.08%.
Next, `CN1CC[C@H](N(Cc2ccccc2)CC2CC2)C[C@H](O)C1`: 80.63%.
Regarding `CN1CCN(C[C@@H]2OC[C@H]3CN(CCc4ccccc4)CC[C@H]32)CC1.O=C(O)C(F)(F)F.O=C(O)C(F)(F)F.O=C(O)C(F)(F)F`, the “Percent Effect” value amounted to 64.83%.
Consider `Cc1ccc(CN2C[C@H](OCC3CCN(C)CC3)[C@H]3COC[C@H]32)o1`, for which the “Percent Effect” value is reported as 12.64%.
Next, `Cc1cccc(-c2nc(N)nc3c2CN(C(=O)c2ccncn2)C3C)c1` (configuration not stated): -72.66%; `O=C(COc1coc(CN2CCCCC2)cc1=O)Nc1ccccc1Cl`: -97.93%; `Cc1nnsc1C(=O)NCc1cccnc1N1CCc2ccccc2C1`: -86.78%.
Turning to `CCc1nc(C2CCCN2C(=O)CCCn2cccn2)no1` (configuration not stated), the “Percent Effect” value is on record as -167.4875%.
Consider `O=C(O)C(F)(F)F.c1cnc(N2C[C@@H]3COC[C@]3(COCC3CCCC3)C2)nc1`, for which the “Percent Effect” value was -62.66%.
As for `CCN1CCC2(CC1)CC(NC(=O)N(C)C)c1cc(C)ccc12.O=C(O)C(F)(F)F` (configuration not stated), the “Percent Effect” value was -8.453%.
Next, `CC(NC(=O)CSCC#N)c1ccccc1` (configuration not stated): -131%; `CC(=O)N1CCCN(C(=O)NCc2cc[nH]n2)CC1`: -10.61%; `CN(C(=O)c1cccnc1)C1CCCN(CCc2ccccc2)C1` (configuration not stated): -66.95%.
Regarding `CCN(C)C(=O)Nc1cc(F)c(OC)cc1F`, the “Percent Effect” value is reported as -13.37%.
Next, `Cc1ncc(CN2CCOCC2)c2cc(C(=O)c3ccc(Br)cc3)oc12.Cl`: -6.646%.
In the case of `CCN(CC)c1nc(C)cc(C(=O)Nc2ccc(Br)cc2)n1`, the “Percent Effect” value was -6.909%.
In the case of `Cc1cc2n(n1)CC(CNCc1ccccc1Cn1cccn1)CN2` (configuration not stated), the “Percent Effect” value was -15.62%.
Next, `CC(C)CCn1cc(C(=O)NC2CCS(=O)(=O)C2)c2ccccc2c1=O` (configuration not stated): -89.43%.
On to `O=C(NC1CCCCC1)c1cc(Br)cnc1N1CCCCC1`, for which the “Percent Effect” value was -52.51%.
Next, `Cc1csc2ncnc(N3CCCC(Cn4cc(C(C)(C)O)nn4)C3)c12` (configuration not stated): -82.82%.
Regarding `Cc1ccc(CN2CC[C@H]3CO[C@H](CN(C)Cc4ccco4)[C@H]3C2)s1.O=C(O)C(F)(F)F.O=C(O)C(F)(F)F`, the “Percent Effect” value is 57.63%.
Next, `Cc1cccc(C2CCCN2S(=O)(=O)N(C)C)n1` (configuration not stated): -47.51%; `Cc1cc(N(C)CCCn2cccn2)nc(N)n1`: 23.74%.
For `CC(CC(=O)c1ccco1)NC(=O)c1ccon1` (configuration not stated), the “Percent Effect” value came out at -111.2%.
In the case of `O=C(CCn1ccnn1)N1CCCC(n2cncn2)C1` (configuration not stated), the “Percent Effect” value is given as -95.7%.
The same measure for `Cn1ccnc1CNC1CCCOc2c1ccc1ccccc21` (configuration not stated): 76.31%.
In the case of `CO[C@H]1CCN(Cc2ccoc2)C[C@@H]1Cc1ccccc1.O=C(O)C(F)(F)F`, the “Percent Effect” value is reported as 66.03%.
Next, `CC(C)n1ccnc1C1CCCN(Cc2ccc(F)c(F)c2)C1` (configuration not stated): 8.859%; `COCCn1ccnc1C1CCCN(c2cc(OC)nc(N)n2)C1` (configuration not stated): -62.62%; `COCCn1ccc(=O)c(OCC(=O)Nc2cccc(OC)c2)c1C`: -50.47%.

Source of the values: ChEMBL document CHEMBL3988442, “University of Dundee, Small-Polar-MMV Screening Library” (2021).
